Compound activity from PubChem.
An excerpt weighted towards active compounds, which were near 7.5% of everything screened.
Giardia FBPA inh: blocks Giardia fructose-bisphosphate aldolase activity; A8B2U2; purified Giardia FBPA; Potency, µM (series often up to 59.6 µM), for the others: at the highest dose activity, negative = inhibition, hits mostly inhibitors; 0.71% of 290,000 active; note: potency is the fitted concentration of half-maximal effect; nearly all actives have a fitted effect of over 55% in size
Target sequence (A8B2U2 whole entry, looked up): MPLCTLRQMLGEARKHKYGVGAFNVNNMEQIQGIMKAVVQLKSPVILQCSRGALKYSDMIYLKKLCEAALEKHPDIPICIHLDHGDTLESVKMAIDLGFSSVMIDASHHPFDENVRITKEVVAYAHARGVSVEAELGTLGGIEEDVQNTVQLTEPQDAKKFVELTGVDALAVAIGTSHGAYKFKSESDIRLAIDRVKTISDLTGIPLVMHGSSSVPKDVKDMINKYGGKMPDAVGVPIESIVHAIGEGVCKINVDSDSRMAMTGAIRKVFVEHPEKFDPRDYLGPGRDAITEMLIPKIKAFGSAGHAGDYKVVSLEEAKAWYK
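40 nM FBPA preincubated 10 min at RT with compound (up to 57.5 uM final), then substrate plus GAPDH/TPI/NAD/arsenate coupling and diaphorase/resazurin added. Fluorescence read after 20 min at RT, 525/598 nm.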
HCV inh: HCV inhibition; Potency, µM (titrated, usually from 41.8 µM), for the others: top-dose activity change, negative = inhibition, usual class: inhibitors; Huh7.5.1 HCVcc-Cre infection, luciferase reporter, 44 h; AID 651820; 3.4% of 340,000 active; note: potency is the fitted concentration of half-maximal effect
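Whole-lifecycle infectious HCVcc-Cre system; cells 1,000/well, compound then virus (~0.5 moi) added 4 h after plating, 44 h culture. Luciferase read 15 sec following 15 min substrate incubation, room temp.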
Vaccinia mCherry: vaccinia inhibition (mCherry reporter); 0.63% of 310,000 active; Potency, µM (titrated, usually from 36.5 µM), inactives show at the top dose activity change, negative = inhibition, most hits filed as inhibitors; AID 720579; Vaccinia virus mCherry reporter infection, fluorescence; calls by dose curve; tested in A549 cells; note: potency is the fitted concentration of half-maximal effect; nearly all actives have a fitted effect of over 35% in size
Vaccinia Venus: vaccinia inhibition (Venus reporter). AID 720580. 0.46% of 330,000 active. Potency, µM (top dose mostly 36.5 µM), inactives show at the highest dose activity change, negative = inhibition, most hits filed as inhibitors. Vaccinia virus Venus reporter expression, fluorescence; calls by dose curve; tested in A549 cells; note: potency is the fitted concentration of half-maximal effect; nearly all actives have a fitted effect of over 30% in size
HCMV antiviral: blocks human cytomegalovirus replication. HFF cells, HCMV-luciferase reporter, 72 h; active compounds read low. activity change, negative = inhibition, % at 57.5 µM. 4.5% of 410,000 active. AID 1259415; in the data active = activity change below about -60%; inconclusive = no clear call, values can overlap the other calls; inactive = above about -39%
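HFF cells seeded 16 h at 37C, treated with compounds, infected with luciferase-reporter HCMV at MOI 1 PFU/cell; luciferase read at 72 h post infection, normalized to buffer-only and Salinomycin controls.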
FMDV antiviral: foot and mouth disease virus antiviral activity. 1.2% of 410,000 active. Potency, µM (top dose mostly 57.9 µM), for inactives: top-dose activity change, negative = inhibition, usual class: inhibitors. FMDV antiviral cell-based qHTS; calls by dose curve; tested in HEK293T cells; note: read-out not given here; potency is the fitted concentration of half-maximal effect; nearly all actives have a fitted effect of over 45% in size
Active calls of the source: *; i = inactive; ? = inconclusive; / = not tested or not shown; ! = repeats disagree; [ ] = remark or other dose. Unless noted, calls come from the whole dose curve; as a rule, active = well fitted curve in the direction sought with a large enough effect; inconclusive = small, poorly fitted or top-dose-only effect, or another doubt; inactive = no such curve, though single readings can be large; an effect the other way counts as inactive or inconclusive. % is set by controls: 0 for no effect and ±100 for the full control effect.

SMILES | Giardia FBPA inh | HCV inh | Vaccinia mCherry | Vaccinia Venus | HCMV antiviral | FMDV antiviral
CC1=C(C(=O)Nc2cc(C(=O)N3CCN(c4cccc(C)c4C)CC3)ccc2C)SCCO1 | / | 11µM* | -18%[7.34 µM] | -6%[7.34 µM] | -37 | -9%
CC(=O)Nc1cccc(-c2ccnc3c2CC(C)(C(=O)Nc2ccc4c(c2)OCO4)O3)c1 (stereo not given) | / | / | -12% | ? | -79* | -16%
O=C(Nc1ccccc1)Nc1ccc(Cl)c([N+](=O)[O-])c1 | -1% | 13µM* | / | / | ? | -5%
COc1ccc(Cc2noc(CN3CCN(C4CCc5ccccc5C4)CC3)n2)cc1OC (stereo not given) | 0% | ? | -23% | -13% | -36 | 20µM*
COc1cc(C(=O)N(C)CC2CCN(CCc3cccc(C(F)(F)F)c3)CC2)ccc1C | 6% | ? | -18% | -26% | -18 | -24%
O=S(=O)(c1cccs1)N1CCC(CO)(Cc2ccc(Cl)cc2)CC1 | -1% | ? | ? | -14% | 21 | ?
CCOc1ccccc1CNC(=O)CCc1c(C)nn(-c2ccc(N3CCCC3)nn2)c1C | / | / | -4% | -11% | -60* | -6%
CN(CC(=O)Nc1nc2ccccc2s1)S(=O)(=O)c1ccc(Br)cc1 | -5% | ? | i | -14% | 1 | 35µM*
CCOC(=O)C1=C(CC)Nc2ccccc2N=C1NC(=O)Nc1ccc(Cl)c(Cl)c1 | -8% | ? | ? | ? | -98* | -17%
Nc1nc(SCc2ccc(Br)cc2)c2ncn(C3OC(CO)C(O)C3O)c2n1 (stereo not given) | / | -13% | -4% | -15% | -61* | 19%
Cc1ccc(-n2[nH]c(C)c(/C=N/Nc3ccc([N+](=O)[O-])cc3[N+](=O)[O-])c2=O)cc1 | 3% | ? | -18% | -13% | ? | 7.9µM*
COc1cc(Cn2c(=O)oc3ccc(C)cc32)ccc1OC(C)C | 0% | 1.1µM* | / | / | 12 | ?
N=c1sc2ccccc2n1-c1ccccc1 | -6% | ? | / | / | -21 | -23%
Nc1ccc(N2CCCCCC2)cc1 | 11µM* | / | / | / | / | /
CCCCS(=O)(=O)NC(=O)C1(C)CCN1C(=O)C/C=C/c1ccccc1 (stereo not given) | / | / | -4% | 5% | -7 | -23%
O=c1c2ccccc2nc(COc2ccccc2)n1/N=C/c1ccc(O)cc1O | 9% | ? | / | / | -96* | -15%
COc1ccccc1NS(=O)(=O)c1cc(NC(=O)c2ccco2)ccc1N1CCOCC1 | -1% | -28% | i | -6% | 37 | 31%
COc1ccc(NC(=O)c2c(C)oc3ccc(O)c(CN4CCN(Cc5ccccc5)CC4)c23)cc1 | / | / | -14%[7.34 µM] | -12%[7.34 µM] | ? | -22%
Cc1cccc(N2CCN(C(=O)c3ccc(CS(=O)(=O)c4ccccc4C)o3)CC2C)c1 (stereo not given) | -6% | 6% | / | / | -67* | 5%
O=C(CSc1nnc(Cn2nnc3ccccc32)o1)N(Cc1ccc(F)cc1)c1ccccc1 | 0% | 1.6µM* | ? | ? | -100* | /
COc1ccc(NC(=O)CCc2nc(C3=CCN(Cc4cccc(Cl)c4)CC3)no2)c(OC)c1 | / | / | -28% | -22% | -9 | ?
CCOC(=O)N(C)c1c(CC)nc2c(OCc3ccc(Cl)cc3)cccn12 | / | / | i | -1% | -89* | -16%
COc1cc2ncnc(NCc3ccco3)c2cc1OC | -5% | -7% | / | / | -8 | -26%
CCS(=O)(=O)N1CC(=O)N(c2ccccc2C)C(C)(C(=O)NC2CCCCC2)C1 (stereo not given) | / | / | -8% | -7% | 0 | 4%
Cc1ccc(NS(=O)(=O)c2cc(C(=O)Nc3cccc([N+](=O)[O-])c3)ccc2C)cc1 | -6% | ? | ? | ? | -39 | 36%
CCc1ccc(N2CC(c3nc4ccccc4n3Cc3ccccc3C)CC2=O)cc1 (stereo not given) | / | / | -17% | -17% | -30 | -24%
CCN(CC)c1ccc(/C=N/NC(=O)c2c[nH]c3ccccc23)cc1 | -1% | ? | ? | ? | -67* | 6%
CCc1nnc(NC(=O)CCS(=O)(=O)c2ccc(C)cc2)s1 | / | 6% | ? | -15% | 37 | -18%
COc1ccc(N(C(=O)c2cccc(C)c2)S(=O)(=O)c2ccc(C)cc2)cc1 | / | / | i | -3% | -12 | -12%
